“And” between values parts separate entries of the source, which are not always exact repeats. Equal entries are not always repeated. Among all 220,000 compounds or so, about 8,200 (3.7%) were called active. Only a selection was taken, and actives are over-represented in it overall. Values without a mark were called inactive.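 Rule for the calls: active = compounds that reduced the stress-induced luciferase reporter signal by more than about 70% of percent inhibition (limit read from the data); inactive = the rest.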
assay: blockers of ER-stress CHOP reporter expression – cell-based, unfolded protein response, luciferase reporter, primary screen (AID 2732); conditions: CHO-K1 CHOP-promoter luciferase, tunicamycin-induced, 15-18 h; at 10 µM; hits give high values;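 note: 0% = tunicamycin plus vehicle and 100% = wells without tunicamycin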

Row | Compound | inhibition
1 | OC(c1nc2ccccc2[nH]1)C(O)C(O)C(O)c1nc2ccccc2[nH]1 (stereo not given) | 4.88%
2 | Nc1ccccc1C(=O)NC1CCCCNC1=O (stereo not given) | 13.6%
3 | CCCCN1CCNC1=S | 11%
4 | CCC(CC)C(=O)N1CC(=O)Nc2ccc(Br)cc2C1c1ccccc1 (stereo not given) | 81.3% (active)
5 | Cc1ccc(-n2c(SCC(=O)Nc3ccc4c(c3)OCO4)nnc2-c2ccoc2C)cc1 | 79.8% (active)
6 | COc1cc(C(CCN2CCN(c3ccccc3)CC2)c2c(OC)cc(OC)c3ccc(=O)oc23)cc(OC)c1OC (stereo not given) | -15.7%
7 | O=C(NCCCN1CCOCC1)c1ccc([N+](=O)[O-])cc1[N+](=O)[O-] | -3.24%
8 | Cc1csc(/N=C/N(C)C)c1C#N | 11.2%
9 | CCNS(=O)(=O)c1ccc(NC(=O)Nc2cccc(OC)c2)cc1 | -10.9%
10 | O=C(O)c1cccnc1Sc1ncnc2sc3c(c12)CCC3 | -7.08%
11 | O=C1N(c2ccccc2)C(=Nc2ccccc2)SC12CC2 | -17.1%
12 | Cc1ccc(/C=N/NC(=S)Nc2cccc(S(=O)(=O)N(C)C)c2)o1 | 36%
13 | Cn1c(CC2Sc3ccccc3NC2=O)nnc1SCC(=O)c1ccc(Cl)cc1 (stereo not given) | 11.3%
14 | O=C(CCCCCN1C(=O)c2cccc3cccc(c23)C1=O)NCc1ccco1 | 7.37%
15 | COc1ccc(/C(C)=N/N2CCOCC2)c(O)c1 | 4.65%
16 | CCC(=O)Nc1ccc2nc(C)n(Cc3ccccc3Cl)c(=O)c2c1 | -4.28%
17 | O=c1c2ccccc2nc(CSc2nnnn2-c2ccccc2)n1-c1ccccc1 | 32.4%
18 | CC(C)c1ccc(NC(=S)NC2CC3C=CC2C3)cc1 (stereo not given) | 51.2%
19 | CC1(C)Oc2ccc3ccc(=O)oc3c2/C(=C/NCCO)C1=O | 7.95%
20 | Cc1nc(NCCN)c(C#N)c2c1COC(C)(C)C2 | 74.9% (active)
21 | COc1ccc(F)cc1S(=O)(=O)N1CCCCC1 | 10.6%
22 | O=[N+]([O-])c1cccc(C2=NCCS2)c1 | 5.31%
23 | Cc1cc(C(=O)OCC(=O)Nc2nccs2)c2ccccc2n1 | 23.3%
24 | Cc1cccc(C(=O)NNC(=O)c2cccc([N+](=O)[O-])c2)c1 | 3.14%
25 | O=C(Cc1ccccc1)NNC1CC(=O)N(c2ccc(Br)cc2)C1=O (stereo not given) | 17%

Row | Compound | inhibition
26 | Cc1ccc(-c2noc(CSc3nnc(-c4ccccc4)n3C)n2)cc1 | 66.5%
27 | CCOC(=O)c1sc(-c2cccc([N+](=O)[O-])c2)cc1N | 75.2% (active)
28 | Cc1cc(C(=O)CCl)c(C)n1CC1COc2ccccc2O1 (stereo not given) | 106% (active)
29 | FC(F)(F)c1nc(-c2ccccc2)ncc1-c1nnnn1-c1ccccc1 | 49.3%
30 | Cc1cc(CO)nn1-c1ccc([N+](=O)[O-])cc1 | 7.27%
31 | CCOC(=O)c1sc(NC(=O)CSc2nnc(-c3ccco3)o2)c(C(=O)OCC)c1C | 19.2%
32 | COc1ccc(CC(=O)Nc2ccc(C(=O)NC(C)(C)C)cc2)cc1 | 19.1%
33 | CN(c1ccccc1)S(=O)(=O)c1ccc(Cl)c(C(=O)OCC(=O)NCc2ccco2)c1 | 29.9%
34 | CCOc1ccc2c(c1)C(c1ccc(C)cc1)=NNC(c1ccc(C)cc1)=N2 | 37.2%
35 | COc1ccc(CN2C(=O)C(C)S/C2=N/N=C/c2ccco2)cc1 (stereo not given) | 5.76%
36 | CCOC(=O)/C=C/CN(C(=O)OC(C)(C)C)S(=O)(=O)N1CC=CC1 | 0.06%
37 | O=S(=O)(NC(=S)Nc1ccccc1)c1ccc(F)cc1 | -27.1%
38 | CC(=O)N1CC[n+]2c(-c3ccc([N+](=O)[O-])cc3)csc21 | -3.95%
39 | Cc1ccc(C(=O)C[n+]2cc(-c3ccccc3)n3c2CCCCC3)cc1 | -15.7% and 24.3%
40 | CCn1nc(C)c(NC(=O)/C=C/c2ccc(OC)c(COc3ccc(Br)cc3)c2)c1C | 86.6% (active)
41 | O=C(COc1cc(Cl)c(Cl)cc1Cl)NC(=O)NC1CCCC1 | 91% (active)
42 | CNC(=O)C(NC(=O)c1ccccc1)=C(C)C | 1.37%
43 | Cn1nc(C(F)(F)F)cc1-c1ccc(/C=C(\C#N)C(=O)c2cccc(C(F)(F)F)c2)s1 | -6.02%
44 | CCOc1cc(/C=N/O)cc(Br)c1OC | 23.6%
45 | O=C(O)[C@@H]1CCCN1c1ncnc2sc3c(c12)CCC3 | -1.98%
46 | CCOC(=O)N1CCN(C(=O)c2ccc3c(c2)N(Cc2ccc(C)cc2)CCS3)CC1 | 76.8% (active)
47 | CC(C)c1c(O)nc(SCCOc2ccc(Cl)cc2)[nH]c1=O | 4.19%
48 | COc1ccc(S(=O)(=O)Nc2c(C)n(C)n(-c3ccccc3)c2=O)cc1 | -21.7%
49 | Cc1cc(=O)oc2cc(OCCC[n+]3ccccc3)ccc12 | 3.91%
50 | CC(C)S(=O)(=O)c1csc(NC(=O)Nc2ccc(Cl)cc2)c1Cl | -24.8%

Row | Compound | inhibition
51 | Cc1cc(SCC(=O)c2ccccc2)nc(SCC(=O)c2ccccc2)n1 | 15.9%
52 | CC(C)(C)c1cc(C(=O)NN)n(Cc2ccc(Cl)cc2Cl)n1 | -7.9%
53 | O=[N+]([O-])c1ccc2nc(-c3ccccn3)[nH]c2c1 | -8.07%
54 | CN(C)C(=O)c1nc2ccc(Cl)cn2c1CNCc1cccc(OC(F)(F)F)c1 | -1.69%
55 | O=C(NCC1CCCO1)c1ccccc1-c1nc(-c2ccccc2Cl)no1 (stereo not given) | -0.61%
56 | Cc1ccc(C(=O)c2c(NC(=O)c3ccncc3)sc3c2CCCC3)cc1 | 73.2% (active)
57 | Cc1ccc(-n2cnc3ncnc(-c4ccccc4)c32)cc1 | -3.5%
58 | CC(=O)N1N=C(c2ccncc2)OC1(Cc1ccccc1)Cc1ccccc1 | -11.2%
59 | Cc1noc(C)c1COC(=O)COc1ccc(-c2ccccc2)cc1 | 10.1%
60 | CCOC(=O)C1=C(C)NC(=S)NC1c1cccs1 (stereo not given) | 0.7%
61 | COc1ccccc1N1CCN(C(=O)CSc2ncnc3c2cnn3-c2ccc(C)c(C)c2)CC1 | -4.74%
62 | Cc1ccc(NC(=O)c2nc[nH]c2C(=O)N[C@@H](CCCCNC(=O)OC(C)(C)C)C(=O)OC(C)(C)C)cc1 | 60.9%
63 | Cc1ccc(CSc2nnc(-c3cnccn3)n2C)cc1 | -17.8%
64 | COc1ccc(-c2csc(Nc3ccc(O)cc3)n2)cc1 | 18.9%
65 | O=C(c1ccc(F)cc1)n1c(=S)nc2ccccn21 | 20.7%
66 | CCc1nc2sc3c(Cl)ncnc3c2c2c1CCCC2 | -17.1%
67 | Cc1cc(NC(=O)CSc2nc3c(cc2C#N)CCCCC3)no1 | -14.1%
68 | CCc1ccc2nc3sc(C(=O)Nc4nnc(CC)s4)c(N)c3cc2c1 | 76.2% (active)
69 | CCn1c2ccccc2c2cc(CC(N)=O)ccc21 | 17.4%
70 | O=C1C=CC(=O)N1c1ccc(N2CCCCC2)cc1 | 94% (active)
71 | Cn1cnc(S(=O)(=O)Nc2ccc3c(c2)OCCO3)c1 | 26.2%
72 | Cc1c(C(=O)Nc2cccc(Cl)c2)cn2c(nc3ccccc32)c1C#N | 104% (active)
73 | C/C=C/C(=O)Nc1ccc(N2CCN(c3ccc(C(F)(F)F)cn3)CC2)nc1 | 1.12%
74 | Cn1c2c(c(=O)n(C)c1=O)C(c1cccc(F)c1)C(C#N)=C(N)O2 (stereo not given) | 6.57%
75 | CCN1CCN(Cc2nc3c(c(=O)n(C)c(=O)n3C)n2CC(=O)c2ccccc2)CC1 | 6.1%

Row | Compound | inhibition
76 | COC(=O)NC1(C(F)(F)F)NC(=O)N(C2CCCCC2)C1=O (stereo not given) | 2.29%
77 | CCn1c(/C=C/c2ccc([N+](=O)[O-])o2)nc2ccccc2c1=O | 5.31%
78 | CCOC(=O)c1cnc(COc2ccccc2Cl)[nH]c1=O | -0.7%
79 | O=C(Nc1ccc(S(=O)(=O)Nc2nccs2)cc1)c1cc(=O)[nH]c2ccccc12 | 19.9%
80 | O=P(O)(CN1CCCCCC1)C1Cc2ccccc2C1 | 4.35%
81 | COC(=O)c1sc(SC)c(S(=O)(=O)C(C)C)c1N/N=C(\C#N)S(=O)(=O)c1ccccn1 | 5.06%
82 | CCN(CC)S(=O)(=O)c1ccc2nc(COC(=O)c3n[nH]c4ccccc34)[nH]c2c1 | 104% (active)
83 | CCc1nnc(NC(=O)c2sc3nc(C)cc(COC)c3c2N)s1 | -32%
84 | O=C(Nc1ccc(CSc2ccccc2)cc1)c1ccc(CN2CCOCC2)cc1 | 79.5% (active)
85 | CC(=O)Nc1nc(C)c(-c2csc(Nc3ccc(S(N)(=O)=O)cc3)n2)s1 | 18.6%
86 | COc1ccc(OCCC(=O)c2ccc(OC)cc2)cc1 | -4.29%
87 | Cc1ccc2[nH]c(=O)c(CC=C(Cl)Cl)c(C)c2c1 | 52.8%
88 | CCCn1c(C(O)c2ccc(OCC)cc2)nc2ccccc21 (stereo not given) | 19%
89 | CCOC(=O)c1ccc(N2C(=O)CC(N(C)Cc3ccccc3)C2=O)cc1 (stereo not given) | 40.7%
90 | COC(=O)c1scc(C)c1NC(=O)CSc1ccc(Cl)cc1 | 16.3%
91 | CCOC(=O)c1c(NC(=O)NC(C)(C)C)sc2c1CCN(C)C2 | 16.3%
92 | O=C(CC(O)(C(F)(F)F)C(F)(F)F)Nc1ccc(Cl)c(Cl)c1 | 86% (active)
93 | CC(=O)C1=C(C)NC2=C(C(=O)CC(C)(C)C2)C1C (stereo not given) | 23.4%
94 | O=C(O)C1=C[C@H](c2cccs2)C[C@H](OCCCCO)O1 | -3.52%
95 | Cc1ccc(C(=O)N2CCCC(c3ccccc3)=N2)cc1 | 78.5% (active)
96 | O=C(CCc1ccccc1)NNc1ccc(F)cc1 | 4.92%
97 | Cc1nnc(NC(=O)Nc2ccc(Cl)c(Cl)c2)s1 | 86.9% (active)
98 | FC(F)(F)c1cc(-c2ccco2)nc(N2CCOCC2)n1 | 101% (active)
99 | Nc1nc(NC(=O)/C=C/c2ccc(F)cc2)nn1-c1ccccc1 | 18.8%
100 | O=c1[nH]c(CSc2ccccc2)nc2c1oc1ccccc12 | -3.37%
